Source: PubChem BioAssay
Only some compounds are listed: those with a hit (about 1% of all), similar ones and a draw of the others.
SNCA expr inhib: SNCA gene expression inhibition | HEK-293 SNCA-luciferase knock-in, luminescence, 24 h | Potency, µM (doses to about 57.2 µM), for inactives: top-dose activity change, negative = inhibition, most hits filed as inhibitors | 0.17% of 140,000 active | AID 1671194;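 also: potency is read from the fitted curve at half-maximal effect; plate controls were DMSO cells for no effect and cell-free wells for full effect; nearly all actives have a fitted effect of over 45% in size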
HEK293 viab: cell viability loss counter-screen; Potency, µM (doses to about 57.1 µM), for inactives: at the top dose activity change, negative = cytotoxicity, actives largely listed as cytotoxic; 0.12% of 150,000 active; AID 1671193; HEK-293-SNCA-luc viability, GF-AFC fluorescence, 24 h;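 also: potency is read from the fitted curve at half-maximal effect; 0% = DMSO-treated cells and -100% = medium-only wells without cells; nearly all actives have a fitted effect of over 30% in size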
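Cytotoxicity counterscreen: after 24 h compound treatment of genome-edited SNCA-luciferase HEK-293 cells, live-cell protease substrate GF-AFC read by fluorescence after 30 min; activity scaled between DMSO (0%) and medium-only (-100%), curves Hill-fitted.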
IP6K1 inh: inhibitors of human IP6K1 | 0.81% of 140,000 active | IP6K1 kinase, ADP-Glo luminescence, 2 h; stronger effect = lower value | Q92551 | activity change, % (series mostly up to about 58 µM); in the data active = activity change below about -25%
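ADP-Glo luminescence measures ADP made by human IP6K1 during a 2 h RT reaction with ATP/IP6 (mix at 1.3 mM/130 uM); top library doses 57.5 and 19.1 uM final.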
GPT2 inhibitor: inhibitors of human GPT2 alanine aminotransferase; Q8TD30; Recombinant GPT2, coupled pyruvate oxidase/HRP Amplex Red fluorescence; Potency, µM (series often up to 57.7 µM), inactives show at the top dose activity change, negative = inhibition, actives largely listed as inhibitors; 0.25% of 100,000 active; also: potency is read from the fitted curve at half-maximal effect; nearly all actives have a fitted effect of over 60% in size
Target sequence (Q8TD30 whole entry, looked up): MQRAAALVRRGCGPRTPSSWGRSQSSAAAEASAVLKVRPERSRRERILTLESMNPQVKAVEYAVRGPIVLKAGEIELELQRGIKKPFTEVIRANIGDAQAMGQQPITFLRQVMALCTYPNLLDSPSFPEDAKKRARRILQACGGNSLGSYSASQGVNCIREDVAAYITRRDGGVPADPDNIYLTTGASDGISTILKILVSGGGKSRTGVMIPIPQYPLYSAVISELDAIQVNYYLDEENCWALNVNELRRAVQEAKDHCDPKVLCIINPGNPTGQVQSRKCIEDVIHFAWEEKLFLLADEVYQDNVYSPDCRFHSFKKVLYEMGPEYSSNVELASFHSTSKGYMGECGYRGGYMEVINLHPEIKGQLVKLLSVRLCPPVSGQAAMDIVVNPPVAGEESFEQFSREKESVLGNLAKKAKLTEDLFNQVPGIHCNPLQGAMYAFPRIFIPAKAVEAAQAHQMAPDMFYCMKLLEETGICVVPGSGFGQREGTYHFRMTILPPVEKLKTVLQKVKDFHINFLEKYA
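GPT2 10ng/uL, a-KG 250uM, L-Ala 2mM, HEPES pH7.5 + 0.0001% Tween; 30 min RT. Then Amplex mix (PO/HRP/ThPP), 30 min RT dark, fluorescence. AOA 50uM used as positive control.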
IP6K1 inh cnf: human IP6K1 inhibition, confirmatory; shares compounds with IP6K1 inh; recombinant IP6K1 kinase, ADP-Glo luminescence, 2 h; Potency, µM (doses to about 49 µM), for inactives: at the top dose activity change, negative = inhibition, actives largely listed as inhibitors; 13% of 1,200 active; also: potency is read from the fitted curve at half-maximal effect; nearly all actives have a fitted effect of over 65% in size
* hit, by the source's call; [ ] = remark or other dose. Unless noted, calls follow the shape of the dose curve; as a rule, active = well fitted curve in the direction sought with a large enough effect; inconclusive = small, poorly fitted or top-dose-only effect, or another doubt; inactive = no such curve, though single readings can be large; an effect the other way counts as inactive or inconclusive. Unless noted, % is scaled to controls: 0 for no effect and ±100 for the full control effect.

How did Cn1cc(-c2cnc3[nH]cc(CC(=O)Nc4cccc(F)c4)c3c2)cn1 do in these assays?
SNCA expr inhib: -8.3%[87.6 µM]; HEK293 viab: -20.6%[87.6 µM]; IP6K1 inh: -16.4; GPT2 inhibitor: inactive

Results for Cc1ccc(-n2nc(CO)c(C(=O)NCCCc3ccccc3)n2)cc1 ?
SNCA expr inhib: -14.7%; HEK293 viab: 10.6%; IP6K1 inh: 16.8

Results for O[C@@H]1CC(CNCc2ccc(Cl)cc2)(COc2cccnc2)C[C@@H]1O (stereo partly specified) ?
SNCA expr inhib: -27.7%; HEK293 viab: 3.5%; IP6K1 inh: -2.2; GPT2 inhibitor: -1.7%

Results for O=C(NC1CCN(c2nc3ncccc3o2)C1)C1CC1 (stereo unspecified) ?
SNCA expr inhib: -19.6%[87.6 µM]; HEK293 viab: -12.1%[87.6 µM]; IP6K1 inh: 3.2; GPT2 inhibitor: -3.9%[88.5 µM]

How did CCOc1ccc(CN2CCN(Cc3ccc4c(c3)c3ccccc3n4CC)CC2)cc1 do in these assays?
SNCA expr inhib: -1.9%; HEK293 viab: -3.6%; IP6K1 inh: -32.5*; IP6K1 inh cnf: 6.6%

Results for O=C(N1CCN(C/C=C/c2ccccc2)CC1)C12CNCC1CNC2 (stereo unspecified) ?
SNCA expr inhib: -16.9%; HEK293 viab: 6.7%; IP6K1 inh: 8.9; GPT2 inhibitor: 2.0%

How did CNC(=O)c1cc(C2CC2)nc2c1c(C1CCN(C(=O)c3cccc(Cl)c3)C1)nn2C (stereo unspecified) do in these assays?
IP6K1 inh: 15.0

Results for COc1cccc(-c2ccc3c(N)c(C(=O)Nc4ccccc4C)sc3n2)c1 ?
SNCA expr inhib: inconclusive; HEK293 viab: inconclusive; IP6K1 inh: -25.8*; IP6K1 inh cnf: 2.2%

What do the screens show for `COc1ccc(NC(=O)Nc2cccc(-c3ccc(N4CCOCC4)nn3)c2)cc1F`?
SNCA expr inhib: 20µM*; HEK293 viab: -26.4%; IP6K1 inh: -13.8; GPT2 inhibitor: inactive

Results for O=C(Nc1noc2ccccc12)c1cccc(F)c1 ?
SNCA expr inhib: -41.0%; HEK293 viab: 11.0%; IP6K1 inh: 1.1

What do the screens show for `O=C(c1n[nH]c2ccccc12)N1CCC(Cc2nc(-c3ccccc3)n[nH]2)CC1`?
SNCA expr inhib: -25.3%; HEK293 viab: -2.8%; IP6K1 inh: 15.9; GPT2 inhibitor: 2.3%

How did COc1ccc(NC(=O)CN2CCN(S(=O)(=O)c3ccc(Br)cc3)CC2)cc1 do in these assays?
SNCA expr inhib: 14.2%; HEK293 viab: -0.4%; IP6K1 inh: -29.5*; IP6K1 inh cnf: -14.5%

How did CN[C@@H]1C[C@H]2O[C@@](C)([C@H]1OC)n1c3ccccc3c3c4c(c5c6ccccc6n2c5c31)C(=O)N[C@H]4O do in these assays?
SNCA expr inhib: 4.29µM*; HEK293 viab: inconclusive; GPT2 inhibitor: inactive

Results for Cc1cccc(C)c1NC(=O)CN(C)S(=O)(=O)c1ccc2[nH]c3c(c2c1)CCCC3 ?
SNCA expr inhib: -15.6%; HEK293 viab: -3.5%; IP6K1 inh: -26.3*; IP6K1 inh cnf: 20.9%

Results for Cc1ccccc1CN1Cc2nc(Nc3ccccc3)ccc2OCC1=O ?
SNCA expr inhib: -18.3%[87.6 µM]; HEK293 viab: inconclusive; IP6K1 inh: -18.8; GPT2 inhibitor: inactive

What do the screens show for `Cc1nn(CC(=O)NCc2ccc(Cl)cc2)c(=O)c2cc3sccc3n12`?
SNCA expr inhib: 3.9%; HEK293 viab: 6.8%; IP6K1 inh: -8.5

How did CCCCN(Cc1ccccc1)S(=O)(=O)c1cc(Br)cc2c1N(C(C)=O)CC2 do in these assays?
SNCA expr inhib: 24.2%; HEK293 viab: 1.4%; IP6K1 inh: -27.0*; IP6K1 inh cnf: 10.1%

What do the screens show for `CC(=O)NC1CCN(c2nc3ncccc3o2)C1` (stereo unspecified)?
SNCA expr inhib: 6.3%[87.6 µM]; HEK293 viab: 1.2%[87.6 µM]; IP6K1 inh: 18.1; GPT2 inhibitor: inactive

How did Cc1cccc2c1NC(=O)C2(c1ccc(O)cc1)c1ccc(O)cc1 do in these assays?
HEK293 viab: -7.5%; IP6K1 inh: -26.0*; GPT2 inhibitor: -11.4%; IP6K1 inh cnf: 1.2%

How did COc1cccc(NC(=O)CSCc2cc(=O)c3ccc(C)c(C)c3[nH]2)c1 do in these assays?
SNCA expr inhib: 13.8%; HEK293 viab: 6.3%; IP6K1 inh: -37.4*; IP6K1 inh cnf: inconclusive
